# Experimental data from PMC5540273 (PLoS ONE, 2017).
# Tests used:
# Conditions in all cases: concentration: 1 μM, replicates: in singlicate; n = 1
# PIK3C2G = test system: PIK3C2G
# PIK3CA = test system: PIK3CA
# PIK3CB = test system: PIK3CB
# PIK3CD = test system: PIK3CD
# PIK3CG = test system: PIK3CG
# PIK4CB = test system: T1, PIK4CB
# T1 construct: gene PI4KB
# PIKFYVE = test system: PIKFYVE
# PIM1 = test system: PIM1
# PIM2 = test system: PIM2
# PIM3 = test system: PIM3
# PIP5K1A = test system: PIP5K1A
# PIP5K1C = test system: PIP5K1C
# PIP5K2B = test system: PIP5K2B
# PIP5K2C = test system: T2, PIP5K2C
# T2 construct: gene PIP4K2C
# PKAC-alpha = test system: T3, PKAC-alpha
# T3 construct: gene PRKACA
# PKAC-beta = test system: T4, PKAC-beta
# T4 construct: gene PRKACB
# PKMYT1 = test system: PKMYT1
# PKN1 = test system: PKN1
# PKN2 = test system: PKN2
# PLK1 = test system: PLK1
# 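Also: KINOMEscan kinase panel screen.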
SMILES,%Inh (PIK3C2G) [%],%Inh (PIK3CA) [%],%Inh (PIK3CB) [%],%Inh (PIK3CD) [%],%Inh (PIK3CG) [%],%Inh (PIK4CB) [%],%Inh (PIKFYVE) [%],%Inh (PIM1) [%],%Inh (PIM2) [%],%Inh (PIM3) [%],%Inh (PIP5K1A) [%],%Inh (PIP5K1C) [%],%Inh (PIP5K2B) [%],%Inh (PIP5K2C) [%],%Inh (PKAC-alpha) [%],%Inh (PKAC-beta) [%],%Inh (PKMYT1) [%],%Inh (PKN1) [%],%Inh (PKN2) [%],%Inh (PLK1) [%]
CN(c1ccc(NC(=O)Nc2cc(C(F)(F)F)ccc2F)cc1)c1ccnc(Nc2ccc(S(N)(=O)=O)cc2)n1 [GW809893],39,3,0,30,31,0,0,0,0,0,10,14,0,94.6,18,18,1,0,8,3
CCc1ccc(-c2ccc3c(c2)-c2c(cnn2C)S(=O)(=O)N3C)cc1,0,5,0,0,2,12,53,1,0,0,0,24,0,77,0,12,30,2,0,0
COc1cccc(-c2ccc3c(NC(=O)C4CC4)n[nH]c3n2)c1 [SB-710903],0,0,0,9,0,0,27,12,0,0,58,65,20,64,0,0,8,0,0,0
O=C(NC1CCN(c2ccnc(Nc3ccc(F)cc3)n2)C1)c1cc2ccccc2s1 (centres unmarked) [GSK1379716],0,0,0,0,0,0,4,20,0,11,7,60,0,42,0,0,6,0,0,7
CNC(=O)c1ccccc1Nc1nc(Nc2ccc(N3CCOCC3)cc2)ncc1Cl.Cl [GSK1576028],0,15,50,29,31,56,53,45,0,55,45,0,85,57,96.5,93.6,32,55,52,96.3
CCCCc1nn2ncccc2c1-c1ccnc(Nc2ccc(N3CCN(C)CC3)cc2)n1 [GW684941],0,0,0,41,0,74,51,0,0,0,33,48,5,96.7,0,8,0,5,0,0
COc1cc(Nc2nccc(N3CCC(NC(=O)c4cc5ccccc5s4)C3)n2)cc(OC)c1OC (centres unmarked) [GSK1379760],0,0,0,14,0,0,6,16,0,3,26,52,15,92.6,18,0,0,0,1,17
Cn1cc(-c2[nH]c3cc(NC(=O)[C@H](N)C4CCCCC4)cc4c3c2C=NNC4=O)cn1,0,0,9,6,0,0,1,39,0,46,33,52,82,41,70,63,2,88,90.5,0
Cl.c1ccc(-c2ccc3c(Nc4ccc5[nH]ncc5c4)ccnc3c2)nc1 [GW440137],0,6,0,2,5,0,7,0,0,9,18,30,0,55,0,0,0,15,0,0
CN(C)Cc1ccc(-c2ccc3c(Nc4ccc(Oc5ccccn5)cc4)ccnc3c2)o1 [GW567148],0,0,0,0,0,0,0,0,0,0,33,18,0,49,0,0,0,0,0,0
COc1ccc(Nc2nccc(N3CCC(NC(=O)Nc4cccc(OC)c4)C3)n2)cc1 (centres unmarked) [GSK1379742],0,0,0,0,0,1,0,0,0,3,0,44,14,16,1,0,0,0,0,5
Cc1cccc(Nc2nc(N[C@H]3CCNC3)ncc2C(N)=O)c1.Cl [GSK2197149],0,0,0,0,0,8,0,28,68,76,47,76,65,0,19,0,0,3,14,0
O=C(Nc1cccc(Oc2ccc3nc(NC(=O)C4CC4)cn3n2)c1)c1ccccc1C(F)(F)F,0,0,0,0,0,0,0,0,0,0,39,33,0,34,0,34,0,0,0,0
Cc1occc1-c1ncc(OC[C@@H](N)Cc2c[nH]c3ccccc23)cc1-c1ccc2[nH]nc(C)c2c1.O=C(O)C(F)(F)F [GSK682037],0,0,0,0,0,0,0,39,97.4,64,75,19,40,0,99.8,99.5,7,28,64,0
O=c1[nH]cc(-c2ccc(N3CCOCC3)cc2)c2sc(-c3cn[nH]c3)cc12 [GSK2276055],0,21,11,3,21,8,31,77,51,67,0,24,1,0,0,0,0,15,0,7
O=C(Nc1cccc(-c2nn3ccccc3c2-c2ccnc(Nc3cccc(F)c3)n2)c1)c1c(F)ccc(F)c1Cl [GSK357952],21,0,0,0,0,24,0,10,0,0,0,7,8,0,13,18,5,17,0,0
COC(=O)Nc1nc2ccc(Oc3ccc(NC(=O)Nc4cc(C(F)(F)F)ccc4F)cc3)cc2n1C.Cl [GW692089],4,0,0,0,0,0,6,0,24,0,74,61,22,41,0,0,0,0,11,0

SMILES,%Inh (PIK3C2G) [%],%Inh (PIK3CA) [%],%Inh (PIK3CB) [%],%Inh (PIK3CD) [%],%Inh (PIK3CG) [%],%Inh (PIK4CB) [%],%Inh (PIKFYVE) [%],%Inh (PIM1) [%],%Inh (PIM2) [%],%Inh (PIM3) [%],%Inh (PIP5K1A) [%],%Inh (PIP5K1C) [%],%Inh (PIP5K2B) [%],%Inh (PIP5K2C) [%],%Inh (PKAC-alpha) [%],%Inh (PKAC-beta) [%],%Inh (PKMYT1) [%],%Inh (PKN1) [%],%Inh (PKN2) [%],%Inh (PLK1) [%]
Clc1ccc(-c2nn3ncccc3c2-c2ccnc(Nc3ccc4c(c3)OCCO4)n2)cc1 [GW829116],0,0,0,0,0,0,25,13,6,0,17,0,0,43,24,0,2,0,0,0
CN1CCN(CCCNc2nccc(-c3c(-c4ccc(F)cc4)nn4cc(C(F)(F)F)ccc34)n2)CC1 [GW621581],3,0,0,10,0,1,95.6,10,0,0,0,11,0,0,0,9,0,12,0,0
Nc1ncnc2c1nc(-c1ccccc1)n2-c1ccccc1 [SKF-97293],6,16,27,17,13,29,20,39,0,24,13,0,19,0,7,17,18,20,4,68
Nc1ncc(-c2ccc3nccc(-c4ccncc4)c3c2)cc1S(=O)(=O)N1CCOCC1 [GSK1627798],99.1,100,77,94.1,99.5,96.1,0,0,0,0,0,0,5,30,0,0,11,12,0,0
Cc1ccc(F)c(C(=O)Nc2cccc(-c3nn4ccccc4c3-c3ccnc(Nc4cccc(F)c4)n3)c2)c1F [GSK361061],0,0,0,0,0,0,0,24,0,7,0,6,15,0,13,29,17,0,17,19
COc1cccc(C2=C(Nc3ccc(Cl)c(C(=O)O)c3)C(=O)NC2=O)c1 [SB-390769],100,10,93.3,0,0,0,21,0,0,0,19,60,0,28,0,6,4,0,0,0
CN1CCN(Cc2cccc(-c3ccc4c(Nc5ccc(Oc6ccccc6)cc5)ccnc4c3)c2)CC1 [GW578342],0,0,0,30,1,0,16,0,0,0,26,59,12,9,0,0,0,0,27,0
O=C(Nc1n[nH]c2nc(-c3ccc(O)cc3)ccc12)C1CC1 [SB-710363],0,0,0,0,2,20,0,45,89,81,21,83,56,0,0,18,0,19,23,0
COc1cc(Nc2ncc3c(C)nc(-c4cc5ccccc5[nH]4)n3n2)cc(OC)c1OC [GW869516],0,0,0,0,30,0,0,4,0,0,0,89,29,90.3,0,51,25,0,0,19
C[C@@H](Oc1cc(-n2cnc3cc(-c4ccnc(NCCS(C)(=O)=O)c4)ccc32)sc1C(N)=O)c1ccccc1Cl [GSK907232],0,0,0,39,1,9,0,19,0,27,5,14,47,30,0,0,5,35,0,100
Cl.Cl.NCC(NCc1ccc(-c2ccnc3[nH]ccc23)s1)c1ccccc1 (centres unmarked) [GSK1321565],0,0,19,2,21,4,3,17,0,0,71,63,45,39,97.9,94.9,0,30,64,0
CCS(=O)(=O)c1ccc(OC)c(Nc2nccc(-c3c(-c4cccc(NC(=O)c5c(F)cccc5F)c4)nn4ncccc34)n2)c1 [GSK326180],0,0,0,0,3,7,0,0,0,0,0,8,0,40,0,0,0,0,0,0
Cc1ccc(C(=O)N2CC[C@@H](O)C2)cc1-n1c(C)cc(OCc2ccc(F)cc2F)c(Br)c1=O,0,0,0,0,0,0,28,0,7,1,0,50,0,38,3,0,0,16,0,0
CCn1c(-c2nonc2N)nc2c(C#CC(C)(C)O)nc(OC[C@H](N)c3ccccc3)cc21 [GSK943949],11,0,0,0,0,0,60,0,23,0,0,90.8,0,0,98,97.7,19,90.8,19,0
COc1cc(Nc2nccc(-c3c(-c4cccc(NC(=O)c5c(F)cccc5F)c4)nn4ncccc34)n2)cc(OC)c1OC [GSK327238],0,2,3,0,6,0,0,0,0,0,0,19,20,93.9,44,47,8,62,13,12
O=C(Nc1cccc(-c2nn3ncccc3c2-c2ccnc(Nc3ccccc3)n2)c1)c1c(F)cccc1F [GSK198271],0,0,0,0,0,6,0,16,0,5,0,0,11,27,5,2,7,8,0,3
FC(F)(F)c1ccc(/C=C/c2cncnc2Nc2ccc3[nH]c(Cc4ccccc4)nc3c2)cc1 [GW709199],0,0,0,0,0,0,8,0,22,0,32,30,0,38,0,29,25,0,12,0
